Publication PMC13083723 (Patterns, 2026)
The campaign covered roughly 5,400 compounds. About 190 (3.5%) showed an effect of 50% or more. Only a selection was taken, and strong results are over-represented in it overall.

What follows are molecules tested on Vero-E6 (assay: primary screen, phospholipidosis by LipidTOX staining; higher = more effect of the substance). Settings: 10 µM.
Summary of the method: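 Single-concentration screen at 10 μM, with DMSO 0.1 v/v % and amiodarone 10 μM as controls. Read-out is LipidTOX Red phospholipid staining, which tolerates aldehyde fixation, in Vero-E6 cells.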

SMILES | result_ITMP [%]
O=C(NC(Cc1c[nH]c2ccccc12)C(=O)[O-])c1ccc(Cl)cc1 (stereo not drawn) | -0.44
CCCCc1nc(Cl)c(C(=O)O)n1Cc1ccc(-c2ccccc2-c2nnn[nH]2)cc1 | -4.07
Cc1cc(N2CCOCC2)cc2nc(-c3c(NC[C@@H](O)c4cccc(Cl)c4)cc[nH]c3=O)[nH]c12 | -0.86
COc1cc2c(N3CCN(C(=O)Nc4ccc(OC(C)C)cc4)CC3)ncnc2cc1OCCCN1CCCCC1 | 23
Clc1ccc(C(OCCN2CCCCC2)c2ccccc2)cc1 (stereo not drawn) | 63.9
CN(CCOc1ccc(NS(C)(=O)=O)cc1)CCc1ccc(NS(C)(=O)=O)cc1 | -1.68
CC(C)c1ccc2c(c1)CC[C@H]1[C@](C)(CN)CCC[C@]21C | 80.5
C[C@]12CC[C@@H]3c4ccc(OC(=O)N(CCCl)CCCl)cc4CC[C@H]3[C@@H]1CC[C@@H]2OP(=O)([O-])[O-] | -4.08
CC(C)c1cc(C(=O)N2Cc3ccc(CN4CCN(C)CC4)cc3C2)c(O)cc1O | 8.21
CC(C)NC[C@@H](O)COc1cccc2ccccc12 [R4A_0000150_002 / SPE_K13994703] | 20.2
CCCCCCCC(=O)N[C@H](CN1CCCC1)[C@H](O)c1ccc2c(c1)OCCO2 | 51.9
CC(=O)c1ccc2c(c1)N(CCCN1CCC(CCO)CC1)c1ccccc1S2 | 50.4
N=C(N)SCc1ccc(B(O)O)cc1 | -0.1
COc1cc(CCc2cc(NC(=O)c3ccc(N4C[C@@H](C)N[C@@H](C)C4)cc3)n[nH]2)cc(OC)c1 | 30.8
CC(C(=O)O)c1ccc(C(=O)c2cccs2)cc1 (stereo not drawn) | -0.4
Fc1cc(F)c2c(c1)[C@H]1C=CC[C@H]1C(c1cccnc1)N2 (mixture of isomers) | -14.4
CCC(=O)O[C@@H]1CC(=O)O[C@H](C)C/C=C/C=C/[C@H](OC(C)=O)[C@H](C)C[C@H](CC=O)[C@H](O[C@@H]2O[C@H](C)[C@@H](O[C@H]3C[C@@](C)(OC(C)=O)[C@@H](OC(=O)CC)[C@H](C)O3)[C@H](N(C)C)[C@H]2O)[C@H]1OC | 7.16
CS(=O)(=O)CCNCc1ccc(-c2ccc3ncnc(Nc4ccc(OCc5cccc(F)c5)c(Cl)c4)c3c2)o1 | 91.4
CCCCCCCCCC(=O)OCCN1CCN(CCCN2c3ccccc3Sc3ccc(C(F)(F)F)cc32)CC1 | 5.56
O=C([O-])CCCCCCCCC(=O)[O-] | -5.98
CC(C)Cc1ccc(C(C)C(=O)O)cc1 (stereo not drawn) [R4A_0001344_001 / SPE_K14965640] | 1.58

SMILES | result_ITMP [%]
CN1CCN(c2nc3ccccc3nc2Cl)CC1 | 5.5
COc1cc(OC2CCN(C)CC2)ccc1Nc1ncc2c(n1)n(C1CCCC1)c(=O)n2C | 37.2
CCC[C@@H]1C[C@@H](C(=O)N[C@H]([C@H]2O[C@H](SC)[C@H](O)[C@@H](O)[C@H]2O)[C@H](C)O)N(C)C1 | -3.49
CCCCN1CCC(CCC(=O)c2cc(Cl)c(N)cc2OC)CC1 | 5.01
Fc1ccc(-n2cc(CCCCN3CCC4(CC3)OCc3ccccc34)c3ccccc32)cc1 | 26.9
O[C@@H]1CCCC[C@H]1N1CCC(c2ccccc2)CC1 (racemic) | -4.38
C/C(=N\NC(=S)NNC(=S)Nc1ccccc1Cl)c1ccccn1 | -0.18
C=CCN1CC[C@@]2(C)c3cc(O)ccc3C[C@H]1[C@H]2C | -0.02
O=S(=O)(c1ccccc1)c1cnc2c(N3CCNCC3)cccc2c1 | 39.6
Cc1c(S(=O)(=O)[O-])oc2c1C(=O)C(=O)c1c-2ccc2c1CCCC2(C)C | -1.56
CCCCN1[C@@H]2CC[C@H]1C[C@@H](OC(c1ccc(F)cc1)c1ccc(F)cc1)C2 | 51.4
CN(CCCN1c2ccccc2CCc2ccccc21)CC(=O)c1ccc(Cl)cc1 | 13.8
COc1cc2c(NC3CCN(C(C)C)CC3)nc(N3CCC(F)(F)CC3)nc2cc1OCCCN1CCCC1 | 8.94
CN(C)CCCN1c2ccccc2CCc2ccc(Cl)cc21 | 47.3
CN1CCN(C2=Nc3ccccc3Sc3ccc(Cl)cc32)CC1 | 26.7
C[C@]12CCC(=O)C=C1CC[C@@H]1[C@@H]2[C@@H](O)C[C@]2(C)C(=O)CC[C@@H]12 | -4.8
N#CCc1ccccc1C#Cc1ccc(CCC(=O)O)c(F)c1 | -8.03
O=C(O)c1ccccc1NC(=O)N1CCC(c2ccccc2C(F)(F)F)CC1 | -0.92
NC[C@@H]1O[C@H](O[C@H]2[C@@H](O)[C@H](O[C@@H]3[C@@H](O)[C@H](N)C[C@H](N)[C@H]3O[C@H]3O[C@H](CN)[C@@H](O)[C@H](O)[C@H]3N)O[C@@H]2CO)[C@H](N)[C@@H](O)[C@@H]1O | -2.72
CC(C)(O)c1ccccc1CC[C@@H](SCC1(CC(=O)[O-])CC1)c1cccc(/C=C/c2ccc3ccc(Cl)cc3n2)c1 | 3.69
CN1CCC(CNc2ccc3ncc(-c4cccc(OC(F)(F)F)c4)n3n2)CC1 | 62.4

SMILES | result_ITMP [%]
CCNC(=O)c1noc(-c2cc(C(C)C)c(O)cc2O)c1-c1ccc(CN2CCOCC2)cc1 | -0.23
N/C(=N\Cc1ccccc1)NC(=O)c1nc(Cl)c(N)nc1N | 17.2
OC(c1cc(C(F)(F)F)nc2c(C(F)(F)F)cccc12)C1CCCCN1 (stereo not drawn) | 50
CN1CCN(CCCN2c3ccccc3Sc3ccc(Cl)cc32)CC1 | 38.9
CC(C)(C)C(=O)OCOC(=O)C1N2C(=O)CC2S(=O)(=O)C1(C)C (stereo not drawn) | 3.85
CN(C)CCC(c1ccc(Cl)cc1)c1ccccn1 (stereo not drawn) [R4A_0004036_001 / SPE_A04553218] | 16
NCCC(Oc1ccc(C(F)(F)F)cc1)c1ccccc1 (stereo not drawn) | 62.2
O=C(NC1CCN(CCc2c[nH]c3ccccc23)CC1)c1ccccc1 | 6.62
CN(C)C/C=C/C(=O)Nc1cc2c(Nc3ccc(F)c(Cl)c3)ncnc2cc1O[C@H]1CCOC1 | 108
CC1(C)C(/C=C/C=C/C=C/C=C2/N(CCCCS(=O)(=O)[O-])c3ccc4ccccc4c3C2(C)C)=[N+](CCCCS(=O)(=O)[O-])c2ccc3ccccc3c21 | -0.75
C=CCN1CCC23c4c5ccc(O)c4O[C@H]2C(=O)CC[C@@]3(O)[C@H]1C5 | -3.91
O=C([O-])[C@H](CC(=O)N1C[C@H]2CCCC[C@H]2C1)Cc1ccccc1 | -4.71
CC/C(=C(\c1ccc(O)cc1)c1ccc(OCCN(C)C)cc1)c1ccccc1 | 20.4
CCNC(=O)N1CCN(CCCC(c2ccc(F)cc2)c2ccc(F)cc2)CC1 | 8.88
CCC(C)CNCC(=O)N1CCc2sccc2C1COc1cccc(C)c1 (stereo not drawn) | 57.8
CN1C2CCC1CC(OC(c1ccc(F)cc1)c1ccc(F)cc1)C2 (stereo not drawn) | 61.5
CC(C)(CO)[C@@H](O)C(=O)NCCC(=O)[O-] | 1.43
COc1ccc(-c2ccc3c(N4CCOCC4)nc(N4C[C@@H](C)O[C@@H](C)C4)nc3n2)cc1CO | 1.47
CCCCCS(=O)(=O)CCCCCCCCCCn1c(-c2ccc(O)cc2)c(C)c2cc(O)ccc21 | -3.27
O=c1nc[nH]c2c([C@@H]3N[C@H](CO)[C@@H](O)[C@H]3O)c[nH]c12 | -0.15
O=C1NCN(c2ccccc2)C12CCN(CCCC(c1ccc(F)cc1)c1ccc(F)cc1)CC2 | 1.98

SMILES | result_ITMP [%]
O=C1OC2(c3cc(I)c([O-])c(I)c3Oc3c2cc(I)c([O-])c3I)c2c(Cl)c(Cl)c(Cl)c(Cl)c21 | -9.57
O=C(O)Cc1ccc(OCc2ccccc2)c(Cl)c1 | 2.22
OC(CN1CCNCC1)Cn1c2ccc(Br)cc2c2cc(Br)ccc21 (stereo not drawn) | 123
CCC(=O)O[C@@H](OP(=O)(CCCCc1ccccc1)CC(=O)N1C[C@H](C2CCCCC2)C[C@H]1C(=O)[O-])C(C)C (stereo partly drawn) | -3.03
C[C@H]1CC2C([C@@H](O)C[C@@]3(C)C2CC[C@]3(O)C(=O)COC(=O)CCC(=O)[O-])[C@@]2(C)C=CC(=O)C=C12 (stereo partly drawn) | -6.49
CCC(C)[C@H]1O[C@]2(C=C[C@@H]1C)C[C@@H]1C[C@@H](C/C=C(\C)[C@@H](OC3C[C@H](OC)C(O[C@H]4C[C@H](OC)[C@@H](O)[C@H](C)O4)[C@H](C)O3)[C@@H](C)/C=C/C=C3\CO[C@@H]4[C@H](O)C(C)=C[C@@H](C(=O)O1)[C@]34O)O2 (stereo partly drawn) | -3.77
C=C1/C(=C\C=C2/CCC[C@]3(C)[C@@H]([C@H](C)/C=C/C=C/C(O)(CC)CC)CC[C@@H]23)C[C@@H](O)C[C@@H]1O | -2.42
O=S(=O)([O-])CCCS(=O)(=O)[O-] | -2.16
Cc1[nH]c2ccc(Cl)cc2c1C1=CCNCC1 | 96.8
c1ccc(C2CN3CCSC3=N2)cc1 (stereo not drawn) [R4A_0001404_001 / SPE_K73107279] | -7.98
CN[C@@H]1Cc2cccc3nc(O)n(c23)C1 | 5.61
CC[C@H](CC[C@@H](C)[C@H]1CC[C@H]2[C@@H]3CC=C4C[C@@H](O)CC[C@]4(C)[C@H]3CC[C@]12C)C(C)C | 1.55
CN(C)CC/C=C1\c2ccccc2CSc2ccccc21 | 43.7
CC1=CC(=O)[N-]S(=O)(=O)O1 | -5.65
OC[C@H]1O[C@@H](O[C@@H]2[C@H](O)[C@@H](O)[C@H](O[C@H]3[C@H](O)[C@@H](O)C(O)O[C@@H]3CO)O[C@@H]2CO)[C@H](O)[C@@H](O)[C@H]1O (stereo partly drawn) | 3.95
CCc1oc2ccccc2c1C(=O)c1cc(Br)c(O)c(Br)c1 | 0.74
CN1CCN(c2ccc(Nc3ncc4cc(C#N)c(=O)n(C5CCCC5)c4n3)cc2)CC1 | -0.88
C#Cc1cnc(O)nc1O | -3.59
